Experimental findings from PubChem BioAssay are described below.

Test [1] in a line: optical density shifts of acrAB sulA E. coli – strain DRC41, OD650, 48 h, E. coli filamentation inducer project, primary screen (AID 1152).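 Note: E. coli MC1000 strain DRC41 lacking acrAB efflux pump and sulA.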 To be noted: higher = more signal, called active from +8 up or from −8 down.
Test [2] can be described thus: probe aLefty1 binding on compound microarray – biochemical, small-molecule microarray, 635/667 nm fluorescence, primary screen (AID 1153).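 Note: score merges spot fluorescence with signal-to-noise ratio from the scanned slide images.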 To be noted: higher = more signal.
A short description of test [3]: plasmodial surface anion channel blockers, osmotic lysis – cell-based, P. falciparum Indochina, OD700, 1 h, primary screen (AID 1154). To be noted: P. falciparum Indochina infected RBC osmotic lysis, higher = more signal, called active from +8 up or from −8 down.
Test [4] is described as follows: plasmodial surface anion channel blockers, osmotic lysis – cell-based, P. falciparum Indochina, OD700, 2 h, primary screen (AID 1155).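 Note: lysis reports solute entry through the parasite surface anion channel PSAC.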 To be noted: P. falciparum Indochina infected erythrocytes, higher = more signal, called active from +8 up or from −8 down.
A short description of test [5]: changes in parasitized red cell lysis, either direction – P. falciparum Indochina, OD700, 3 h, PSAC antagonist project, primary screen (AID 1156). To be noted: P. falciparum-infected erythrocytes, osmotic lysis, higher = more signal, called active from +8 up or from −8 down.
Test [6] in a line: plasmodial surface anion channel blockers, osmotic lysis – cell-based, P. falciparum Indochina, OD700, 18 h, primary screen (AID 1157). To be noted: P. falciparum Indochina infected erythrocytes, osmotic lysis OD700, 18 h; higher = more signal, called active from +8 up or from −8 down.
The nature of test [7]: S6 kinase pathway phospho-S6 level changes – cell-based, A549, cytoblot, luminescence, serum-stimulated, primary screen (AID 1158).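 Note: serum-stimulated A549 lung adenocarcinoma cells; signal is phosphorylated S6 detected by cytoblot immunostaining with HRP secondary.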 To be noted: 5 h, higher = more signal.
The target in test [8] is NADPH oxidase 2 (Homo sapiens) (UniProt P04839). The test is described as follows: compounds shifting NOX2 Amplex Red fluorescence – cell-based, HEK293-NOX2, PMA-stimulated, NOX inhibitor project, primary screen (AID 1159). Note: test concentration not given here. To be noted: 45 min, higher = more signal, called active from +8 up or from −8 down.
Test [9] deals with NADPH oxidase 4 (Homo sapiens) (UniProt Q9NPH5). In words: compounds shifting NOX4 Amplex Red fluorescence – cell-based, HEK293-NOX4, tetracycline-induced, NOX inhibitor project, primary screen (AID 1160). To be noted: HEK293-NOX4, Amplex Red H2O2 fluorescence, 45 min; higher = more signal, called active from +8 up or from −8 down.
In test [10] the target is NADPH oxidase 5 (Homo sapiens) (UniProt Q96PH1). The test is described as follows: compounds shifting NOX5 Amplex Red fluorescence – cell-based, HEK293-NOX5, NOX inhibitor project, primary screen (AID 1161). To be noted: HEK293-NOX5, ionomycin, 45 min, higher = more signal.

The source made the active and inactive calls.

Chain of NADPH oxidase 5 (Homo sapiens) (Q96PH1 whole entry, looked up): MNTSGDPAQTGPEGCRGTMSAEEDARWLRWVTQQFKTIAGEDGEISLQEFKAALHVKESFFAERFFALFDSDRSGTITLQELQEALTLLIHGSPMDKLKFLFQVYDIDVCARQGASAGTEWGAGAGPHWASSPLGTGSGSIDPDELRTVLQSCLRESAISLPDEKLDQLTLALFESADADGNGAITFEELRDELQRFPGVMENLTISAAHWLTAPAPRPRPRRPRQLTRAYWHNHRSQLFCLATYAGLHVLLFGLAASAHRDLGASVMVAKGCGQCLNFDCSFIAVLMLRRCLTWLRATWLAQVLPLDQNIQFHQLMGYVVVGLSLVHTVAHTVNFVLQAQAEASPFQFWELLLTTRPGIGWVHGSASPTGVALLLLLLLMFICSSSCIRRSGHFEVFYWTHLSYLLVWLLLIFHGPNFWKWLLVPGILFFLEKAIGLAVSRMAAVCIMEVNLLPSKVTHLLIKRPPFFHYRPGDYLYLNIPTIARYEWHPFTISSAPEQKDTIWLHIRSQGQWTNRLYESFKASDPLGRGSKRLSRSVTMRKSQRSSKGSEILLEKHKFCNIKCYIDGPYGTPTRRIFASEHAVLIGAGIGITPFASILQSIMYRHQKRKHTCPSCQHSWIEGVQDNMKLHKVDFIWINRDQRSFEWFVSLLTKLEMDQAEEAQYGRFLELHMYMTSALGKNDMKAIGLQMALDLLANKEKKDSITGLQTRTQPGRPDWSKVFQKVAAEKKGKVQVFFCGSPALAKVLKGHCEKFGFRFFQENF
Chain of NADPH oxidase 4 (Homo sapiens) (Q9NPH5 whole entry, looked up): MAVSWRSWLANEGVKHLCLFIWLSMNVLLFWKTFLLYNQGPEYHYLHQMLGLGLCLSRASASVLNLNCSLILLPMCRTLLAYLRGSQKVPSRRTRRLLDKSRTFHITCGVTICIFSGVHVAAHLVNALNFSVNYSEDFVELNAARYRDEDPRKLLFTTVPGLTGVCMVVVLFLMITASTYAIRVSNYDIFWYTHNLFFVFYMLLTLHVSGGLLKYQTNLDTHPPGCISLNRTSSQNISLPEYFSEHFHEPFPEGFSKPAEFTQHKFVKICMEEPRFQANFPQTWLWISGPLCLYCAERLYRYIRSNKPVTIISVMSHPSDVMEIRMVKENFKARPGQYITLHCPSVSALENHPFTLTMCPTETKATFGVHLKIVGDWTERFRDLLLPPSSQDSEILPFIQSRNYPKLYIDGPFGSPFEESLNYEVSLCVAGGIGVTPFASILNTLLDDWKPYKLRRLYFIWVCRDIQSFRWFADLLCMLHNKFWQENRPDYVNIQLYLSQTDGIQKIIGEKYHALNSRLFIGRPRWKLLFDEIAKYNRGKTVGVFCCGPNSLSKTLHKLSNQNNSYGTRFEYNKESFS
Chain of NADPH oxidase 2 (Homo sapiens) (P04839 whole entry, looked up): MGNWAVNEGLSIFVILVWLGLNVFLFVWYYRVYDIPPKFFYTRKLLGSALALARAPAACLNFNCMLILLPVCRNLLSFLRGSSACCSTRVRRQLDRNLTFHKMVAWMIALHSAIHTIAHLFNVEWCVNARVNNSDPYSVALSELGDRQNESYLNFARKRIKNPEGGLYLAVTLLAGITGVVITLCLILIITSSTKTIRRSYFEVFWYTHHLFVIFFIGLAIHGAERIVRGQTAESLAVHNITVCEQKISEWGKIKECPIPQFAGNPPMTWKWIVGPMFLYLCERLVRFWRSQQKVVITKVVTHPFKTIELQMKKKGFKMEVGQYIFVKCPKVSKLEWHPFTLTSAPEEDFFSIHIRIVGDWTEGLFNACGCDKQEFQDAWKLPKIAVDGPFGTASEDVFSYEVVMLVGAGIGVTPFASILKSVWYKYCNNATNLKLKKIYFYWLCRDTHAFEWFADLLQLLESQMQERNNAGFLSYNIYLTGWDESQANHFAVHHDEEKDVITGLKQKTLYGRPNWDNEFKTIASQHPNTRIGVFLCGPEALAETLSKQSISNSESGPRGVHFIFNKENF

Consider `COCCOC(=O)N1C(=O)[C@@]2(c3cc(C#CCCO)ccc31)[C@H](C(N)=O)[C@H]1C(=O)O[C@H](c3ccccc3)[C@H](c3ccccc3)N1[C@@H]2c1ccc(OCCO)cc1`, for which the z-score in test [1] was -0.138 (inactive); in test [3], 23.4 (active); in test [4], 5.49 (inactive); in test [5], 1.88 (inactive); in [6] it was 1.3 (inactive); in [7], 0.388. The z-score in [8] was 1.78 (inactive); in [9], 1.1 (inactive); in [10] it was 0.785. Besides, the composite z-score in [2] was 0.157.
For `CN(C)CCCCNC(=O)[C@H]1C[C@H]2C(=O)N[C@@H](CCCC[N+](C)(C)C)C(=O)N2[C@H]1c1ccc(O)cc1`, the z-score in test [1] was 1.67 (inactive); in test [3], 1.32 (inactive); in [4], -0.539 (inactive); in test [5] it was -0.27 (inactive); in test [6], -1.63 (inactive); in test [7] it was 0.0054. Besides, the z-score in test [8] was 0.622 (inactive); in test [9], 0.319 (inactive); in test [10], 1.31. Besides, in test [2], the composite z-score is -0.2.
In the case of `COc1ccc([Si](C)(C)[C@H]2[C@H](CCO)O[C@@]3(C(=O)N(Cc4ccccc4)c4ccc(N5CCOC5=O)cc43)[C@@H]2C)cc1`, the z-score in test [1] is -0.261 (inactive); in test [3], 5.86 (inactive); in test [4] it was 1.9 (inactive); in test [5], -0.307 (inactive); in test [6], 0.913 (inactive); in test [7], 0.577. For the same molecule, the z-score in test [8] is -1.36 (inactive); in [9], 1.71 (inactive); in [10], 2.27. The same molecule showed a composite z-score in [2] of -0.0025.
As to `C=C(/C(=C/C[C@@H](OC(=O)c1ccncc1)c1cccc(OCCO)c1)c1cnc2ccccc2c1)C(C)C`, the z-score in test [1] was 0.172 (inactive); in test [3], 13.7 (active); in test [4], 1.86 (inactive); in test [5] it was 1.32 (inactive); in test [6], 0.897 (inactive); in [7], 0.199. The z-score is -1.34 (inactive) in test [8], -0.507 (inactive) in test [9] and -0.782 in test [10]. Further, the composite z-score in test [2] was 0.13.
For `COC(=O)C(CC#Cc1ccc2c(c1)[C@]1(C(=O)N2)[C@H](C(=O)Nc2nc3ccccc3s2)[C@H]2C(=O)O[C@H](c3ccccc3)[C@H](c3ccccc3)N2[C@@H]1c1ccc(OCCO)cc1)C(=O)OC`, the z-score in test [1] is 2.65 (inactive); in [3], 5.91 (inactive); in test [4], 0.782 (inactive); in test [5] it was 0.299 (inactive); in test [6], -1.27 (inactive); in test [7], 1.76. Besides, the z-score in [8] was 1.1 (inactive); in test [9] it was 0.326 (inactive); in test [10], 0.613. In test [2], this molecule yielded a composite z-score of 0.5.
`CC(C)[Si]1(C(C)C)OCc2cc(-c3ccc(-c4ccc(Cl)c(Cl)c4)o3)nc(CCc3ccccc3)c21`: the z-score in test [1] is 0.785 (inactive); in test [3] it was 1.58 (inactive); in test [4], -0.0088 (inactive); in test [5], -0.263 (inactive); in test [6] it was -1.01 (inactive); in test [7] it was 0.353. Moreover, the z-score in [8] is 0.69 (inactive); in test [9] it was 0.187 (inactive); in test [10], -0.402. This molecule also came in with a composite z-score in [2] of -0.239.
In the case of `COC(=O)[C@@]1(Cc2ccc(F)cc2)[C@H]2c3cc(C(=O)N(C)C)n(Cc4c(CO)[nH]cc(C)c4=O)c3C[C@H]2CN1C(=O)c1ccccc1`, the z-score in test [1] is -1.35 (inactive); in test [3], 0.756 (inactive); in test [4], 0.19 (inactive); in test [5] it was 0.865 (inactive); in test [6], 0.816 (inactive); in test [7], -0.122. Also, the z-score in test [8] is 0.31 (inactive); in test [9], -0.0408 (inactive); in test [10] it was -3.5. This molecule registered a composite z-score in test [2] of 0.0752.
Consider `CC(C)C(CO)N1C(=O)[C@@H]2[C@H]3C(=O)OCC=C[C@H]3OC23C=CCN(C(C)(C)C)C(=O)[C@@H]13` (stereo not given in full), for which the z-score in test [1] was -0.875 (inactive); in test [3], 0.897 (inactive); in [4], 0.226 (inactive); in test [5], 0.697 (inactive); in [6], 0.0863 (inactive); in test [7] it was -0.154. Moreover, the z-score in test [8] was 0.997 (inactive); in test [9], 0.16 (inactive); in test [10], 1.92. This molecule had a composite z-score in [2] of -0.155.
Turning to `O=C(NCCN1CCOCC1)[C@@H]1c2ccccc2C(=O)N(Cc2ccccc2)[C@H]1c1ccc(CO)cc1`, the z-score is 0.347 (inactive) in test [1]; 1.23 (inactive) in test [3]; -0.222 (inactive) in test [4]; 0.766 (inactive) in test [5]; -0.0161 (inactive) in test [6]; -0.214 in test [7]. The results for the z-score in test [8], in test [9] and in test [10] were -1.71 (inactive), -0.652 (inactive) and -2.89, respectively. Moreover, in test [2], the composite z-score is -0.101.
`O=C1O[C@H](c2ccccc2)[C@H](c2ccccc2)N2[C@H]1[C@@H](C(=O)Nc1nc3ccccc3s1)[C@]1(C(=O)Nc3ccc(C#CC4=CCCCC4)cc31)[C@H]2c1ccc(O)cc1`: the z-score in [1] was 2.68 (inactive); in [3], -0.559 (inactive); in test [4] it was -0.0042 (inactive); in test [5], -0.715 (inactive); in [6], 0.193 (inactive); in test [7], 1.26. For the same molecule, the z-score in test [8] was 0.878 (inactive); in test [9] it was 0.214 (inactive); in [10], 0.191. Besides, in [2], the composite z-score amounted to 0.122.
In the case of `C=C[C@@H](C)[C@H](O)c1ccc(OCCO)cc1`, the z-score in [1] is 0.227 (inactive); in test [3], 1.79 (inactive); in [4] it was 0.833 (inactive); in test [5], 0.485 (inactive); in test [6] it was 0.402 (inactive); in test [7], -0.198. Besides, the results for the z-score in test [8], in [9] and in test [10] were -0.613 (inactive), -0.311 (inactive) and 0.394, respectively. For the same molecule, in test [2], the composite z-score is -0.193.
Regarding `COc1cc2c(cc1O)C(c1cccs1)N(Cc1sc3ccccc3c1Cl)CC2` (stereo not given), the z-score was -1.49 (inactive) in [1]; 10.4 (active) in [3]; 3.63 (inactive) in test [4]; -0.333 (inactive) in test [5]; 2.24 (inactive) in test [6]; -0.511 in test [7]. Further, the z-score in [8] is -3.92 (inactive); in test [9], -2.48 (inactive); in test [10], -3.48. For the same molecule, the composite z-score in [2] is 0.0479.
Turning to `CC(C)(C)OC(=O)CC[C@]12N=C(c3ccc(OCCCO)cc3)O[C@H]1c1ccccc1N(Cc1ccccc1)C2=O`, the z-score in test [1] is 0.617 (inactive); in test [3], 27 (active); in [4] it was 28.2 (active); in [5] it was 4.42 (inactive); in test [6], 2.09 (inactive); in test [7], 0.34. The figures for the z-score in test [8], in [9] and in test [10] were 3.89 (inactive), 0.102 (inactive) and -1.71, respectively. The same molecule gave a composite z-score in test [2] of 0.848.
